We go through seven compounds from PubChem BioAssay (NCATS).

The target in assay [1] is Lysosomal acid glucosylceramidase (Homo sapiens) (UniProt P04062). The experiment in a line: Glucocerebrosidase-p2 (AID 348; in the data active means potency below about 10 µM; further: potency means the concentration at half of the fitted maximal effect). Particulars: purified GBA, blue fluorogenic substrate, 40 min. An outline of the steps: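 Compounds titrated from 0.6 nM upwards against 0.2 nM enzyme in pH 5.9 citric acid/KH2PO4, taurocholate, tween-20; blue fluorogenic substrate 80 uM, 40 min room temperature, stopped and read Ex 365/Em 440 for AC50.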

Assay [2] is described as follows: AP1 Signaling Pathway (AID 357; active means well fitted curve in either direction with a large enough effect, not every such curve was filed as active; further: on the % scale 0 is the no-effect control and ±100 the full control effect). Particulars: ME-180 AP-1-bla reporter, EGF-induced, beta-lactamase ratio, 5 h; at 7.69 µM (top of the series) unless noted. An outline of the steps:
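AP-1-bla ME-180 cells with beta-lactamase reporter under AP-1 response element, stimulated with EC50 EGF; compounds titrated, 5 hours at 37 degrees Celsius. CCF4 read at 460/530 nm ratio; positive and negative modulators judged by AC50.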

A short description of assay [3]: NFAT Signaling Pathway (AID 444; active means well fitted curve in either direction with a large enough effect, not every such curve was filed as active;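 further: carbachol stimulus at about its EC50 of 1 µM final; on the % scale 0 is the no-effect control and ±100 the full control effect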). The following applies: Jurkat NFAT-bla M1, carbachol, beta-lactamase ratio, 5 h; at 7.69 µM (top of the series) unless noted. An outline of the steps: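 Jurkat cells with NFAT-driven β-lactamase reporter and co-expressed M1 receptor, stimulated with carbachol (final 1 uM, ~EC50), compound titration, 5 h at 37 °C. CCF4 loaded 1 h at RT; 460/530 nm ratio gave %activity and AC50.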

For assay [4], the target named is Glucocorticoid receptor (Homo sapiens) (UniProt P04150). Nature of the assay: GR-EFC Redistribution (AID 451; calls by dose curve; further: potency means the concentration at half of the fitted maximal effect). Particulars: CHO-K1 GR-EFC translocation, beta-gal luminescence, 2 h. An outline of the steps: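 CHO-K1 cells expressing nuclear EA and GR-ED fragments of b-gal; compounds titrated up to 46 uM final, 2 h at 37 C. GR nuclear translocation read as complemented b-gal luminescence after 1 h RT detection.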

In assay [5] the target is Mitogen-activated protein kinase 10 (Mus musculus) (UniProt Q61831). Nature of the assay: JNK3 AlphaScreen Assay (AID 530; active means well fitted curve in either direction with a large enough effect, not every such curve was filed as active;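 further: kinase came from lysate of stimulated human HepG2 cells; signal reports phosphorylation of biotinylated GST-cJun 1-79 at Ser73 with 10 µM ATP; on the % scale 0 is the no-effect control and ±100 the full control effect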). The following applies: JNK3 lysate, c-Jun phosphorylation; series mostly up to 57.1 µM. An outline of the steps: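 qHTS format: compounds tested as titrations against IL-1beta/TNF-alpha-activated HepG2 lysate JNK3 with biotin-GST-cJun substrate and 10 uM ATP at room temperature. Loss of anti-phospho-cJun AlphaScreen signal indicates inhibition.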

Assay [6] deals with 3',5'-cyclic-AMP phosphodiesterase 4B (Homo sapiens) (UniProt Q07343). The experiment in a line: qHTS Assay for Inhibitors of PDE-IV (AID 607; active means well fitted activation curve with a large enough effect in the main read-out, with a control signal flat, not every such curve was filed as active; further: % of control where 0% means no effect). Particulars: HEK293 ACTOne CNG channel cells, membrane potential fluorescence; series mostly up to 22.9 µM. An outline of the steps:
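ACTOne HEK293 cells carry a modified cAMP-gated CNG channel and express endogenous PDE4; plated 1000 cells/well, compounds up to 22.9 uM final. Membrane-potential dye fluorescence (ex 535/em 590) was read; parental cells received 10 uM forskolin + 100 uM RO 20-1724.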
In general terms: qHTS replaces the single test concentration by a dilution series.

Assay [7] can be described thus: qHTS Assay for Identification of Small Molecule Agonists for Hypoxia Response Element Signaling Pathway (AID 914; active means well fitted activation curve with a large enough effect in the signal ratio, with a control signal flat, not every such curve was filed as active; the % refers to the signal ratio; further: potency means the concentration at half of the fitted maximal effect). Particulars: ME-180 HRE-bla reporter, beta-lactamase ratio, CoCl2, 17 h; activation: hits give high values. In a few lines: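 Compounds in a titration series were added to ME-180 reporter cells alongside an EC50 level of CoCl2. After 17 hours, beta-lactamase activity was read as the 460nm/530nm emission ratio of CCF4, giving AC50 values.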

Assay [8] deals with Dual specificity protein kinase CLK4 (Homo sapiens) (UniProt Q9HAZ1). Nature of the assay: qHTS Assay for Inhibitors of CDC-like Kinase 4 (Kinase-Glo Assay) (AID 1770). Further: nearly all actives have a fitted effect of over 65% in size. Further: potency means the concentration at half of the fitted maximal effect. The following applies: recombinant Clk4, Kinase-Glo ATP depletion luminescence; series mostly up to 66.7 µM. In a few lines:
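Recombinant human Clk4 (25 nM) phosphorylated RS repeat peptide (100 uM) with 1 uM ATP in Tris pH 7.5/MgCl2/EGTA/DTT/Triton buffer for 4.5 h at room temperature. Residual ATP was quantified by Kinase-Glo luciferase luminescence.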

The target is the same in assay [9]. The experiment in a line: qHTS Assay for Inhibitors of CDC-like Kinase 4 (ADP-Glo Assay) (AID 1771). Further: nearly all actives have a fitted effect of over 70% in size. Further: potency means the concentration at half of the fitted maximal effect. Particulars: recombinant CLK4, ADP-Glo luminescence; series mostly up to 80 µM. An outline of the steps:
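Kinase reaction: Clk4 at 25 nM, RS repeat peptide substrate at 100 uM, ATP at 1 uM, 1 hr, room temperature. Product ADP detected as luciferase signal via ADP-Glo.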

The target is the same in assay [10]. Nature of the assay: qHTS Assay for Inhibitors of CDC-like Kinase 4 (ADP-FP Assay) (AID 1795). Further: nearly all actives have a fitted effect of over 60% in size. Further: potency means the concentration at half of the fitted maximal effect. The following applies: Transcreener ADP fluorescence polarization; series mostly up to 50 µM. An outline of the steps: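 Recombinant human Clk4 (6.25 nM) phosphorylated RS repeat peptide (100 uM) with 1 uM ATP in Tris pH 7.5/MgCl2/EGTA/DTT/Triton buffer for one hour. ADP was quantified by Transcreener competitive fluorescence polarization against an ADP calibration curve.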

In assay [11] the target is Ubiquitin carboxyl-terminal hydrolase 1 (Homo sapiens) (UniProt O94782). Nature of the assay: Inhibitors of USP1/UAF1: Pilot qHTS (AID 504865).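 Further: rhodamine fluorescence freed from ubiquitin-rhodamine substrate followed over time; top concentration of the series differs between compounds; on the % scale 0 is the no-effect control and ±100 the full control effect; nearly all actives have a fitted effect of over 35% in size.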 Particulars: purified USP1/UAF1, Ub-rhodamine cleavage fluorescence; series mostly up to 54.9 µM. An outline of the steps: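 USP1/UAF1 complex (1nM) preincubated with compound 15 min at room temperature, then Ub-Rho substrate (150nM final) added. Fluorescence read kinetically at 480/540 nm, 6 reads every 60 seconds. Buffer: 50mM HEPES pH 7.8, 0.5mM EDTA, 0.1 mg/ml BSA, 1mM TCEP, 0.01% Tween-20.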

A short description of assay [12]: Primary qHTS for small molecule stabilizers of the endoplasmic reticulum resident proteome: Secreted ER Calcium Modulated Protein (SERCaMP) assay (AID 1508630). Further: on the % scale 0 is the no-effect control and ±100 the full control effect. The following applies: SH-SY5Y GLuc-SERCaMP (Gaussia luciferase released on ER calcium loss) secretion, thapsigargin, luminescence; series mostly up to 38.4 µM. In a few lines:
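GLuc-SERCaMP-expressing SH-SY5Y cells, pretreated 16 h with compound, are challenged with thapsigargin to empty ER calcium stores; after 4 h, coelenterazine is added directly to the medium and luminescence is imaged.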

Assay [13] in a line: Stat Signaling Pathway (AID 446; active means well fitted curve in either direction with a large enough effect, not every such curve was filed as active). Particulars: ME-180 (cervical carcinoma) SIE beta-lactamase reporter, IL-6 stimulated, 5 h; at 7.69 µM (top of the series) unless noted. In a few lines:
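ME-180 SIE-bla cells; overnight plating; cpd + IL-6 40 pM, 5 h, 37 C; LiveBLAzer 2.5 h RT; 460/530 nm emission ratio. Normalized to 300 pM IL-6 and 125 nM JAK inhibitor controls.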

For assay [14], the target named is Cytochrome P450 1A2 (Homo sapiens) (UniProt P05177). Nature of the assay: p450-cyp1a2 (AID 410; calls by dose curve; further: potency means the concentration at half of the fitted maximal effect). The following applies: recombinant CYP1A2, luciferin-ME demethylation, luminescence; series mostly up to 57 µM. An outline of the steps:
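Inhibition was calculated relative to 57 uM furafylline (full inhibition). The reaction used human CYP1A2 at 20nM with Luciferin-ME at its Km, 100uM, driven by an NADPH-regenerating system for 60 min at room temperature.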

The target in assay [15] is Glucocorticoid receptor (Homo sapiens) (UniProt P04150). Nature of the assay: GR-GFP Redistribution (AID 450;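 active means compounds whose dose series gives a full or clear partial fitted curve of increased nuclear translocation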; further: potency means the concentration at half of the fitted maximal effect). Particulars: U2OS GR-GFP nuclear translocation, laser cytometry, 2 h.
In assay [16] the target is Cytochrome P450 3A4 (Homo sapiens) (UniProt P08684). Nature of the assay: qHTS Assay for Inhibitors and Substrates of Cytochrome P450 3A4 (AID 884). Further: on the % scale 0 is the no-effect control and ±100 the full control effect; nearly all actives have a fitted effect of over 50% in size. The following applies: recombinant CYP3A4, Luciferin-PPXE luminescence; series mostly up to 57.1 µM. An outline of the steps: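 20 nM human CYP3A4 with 25 uM Luciferin-PPXE (at KM) in 200 mM KPO4, preincubated 10 min with compound; NADPH regeneration started a 60 min RT reaction. Luciferin detected by luminescence, normalized to 57 uM ketoconazole as full inhibition.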

Assay [17] has as its target Cytochrome P450 2C19 (Homo sapiens) (UniProt P33261). Nature of the assay: qHTS Assay for Inhibitors and Substrates of Cytochrome P450 2C19 (AID 899). Further: on the % scale 0 is the no-effect control and ±100 the full control effect; nearly all actives have a fitted effect of over 60% in size. Particulars: recombinant CYP2C19, luciferin-H EGE luminescence; series mostly up to 57.1 µM. In a few lines: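 Luminescent read-out of luciferin formed from Luciferin-H EGE (10uM, equal to KM). Enzyme 5nM in 50mM KPO4; compound added, 10 min at 37C, then NADPH regenerating system for 60 min at 37C. Full inhibition defined by 57uM ketoconazole.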

The target of assay [18] is Cytochrome P450 3A4 (Homo sapiens) (UniProt P08684). Nature of the assay: qHTS Assay for Activators of Cytochrome P450 3A4 (AID 885). Further: nearly all actives have a fitted effect of over 65% in size. Particulars: recombinant CYP3A4, Luciferin-PPXE luminescence, 60 min; series mostly up to 57.1 µM. In a few lines:
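20nM CYP3A4 + 25uM Luciferin-PPXE (=KM), 200mM KPO4; cpd 10 min RT; NADPH regen, 60 min RT; stop w/ detection buffer, 20 min; luminescence. Normalized to 57 uM ketoconazole.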

Values without a mark were called inactive. Results filed as inconclusive are left out. Calls of active or inactive are those of the source. Unless noted, the call rests on the fitted dose curve; in most records, active means well fitted curve in the direction sought with a large enough effect; inconclusive means small, poorly fitted or top-dose-only effect, or another doubt; inactive means no such curve, though single readings can be large; an effect the other way counts as inactive or inconclusive.

Chain of Lysosomal acid glucosylceramidase (Homo sapiens) (P04062 whole entry, looked up): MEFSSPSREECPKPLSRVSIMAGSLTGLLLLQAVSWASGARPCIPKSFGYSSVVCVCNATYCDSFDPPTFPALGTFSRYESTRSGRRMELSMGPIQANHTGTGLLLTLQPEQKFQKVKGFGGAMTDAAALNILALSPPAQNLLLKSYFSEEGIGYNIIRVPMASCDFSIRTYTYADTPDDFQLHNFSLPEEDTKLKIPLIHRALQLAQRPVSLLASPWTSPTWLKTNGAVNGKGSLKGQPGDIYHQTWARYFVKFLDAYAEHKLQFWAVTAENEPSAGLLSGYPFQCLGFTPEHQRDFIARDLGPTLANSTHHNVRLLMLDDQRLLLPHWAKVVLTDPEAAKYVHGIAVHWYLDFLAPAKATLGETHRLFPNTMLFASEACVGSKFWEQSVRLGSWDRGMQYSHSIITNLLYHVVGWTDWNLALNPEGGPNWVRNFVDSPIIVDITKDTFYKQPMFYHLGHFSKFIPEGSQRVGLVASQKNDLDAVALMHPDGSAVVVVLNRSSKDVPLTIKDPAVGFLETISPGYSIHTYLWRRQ
Chain of 3',5'-cyclic-AMP phosphodiesterase 4B (Homo sapiens) (Q07343 whole entry, looked up): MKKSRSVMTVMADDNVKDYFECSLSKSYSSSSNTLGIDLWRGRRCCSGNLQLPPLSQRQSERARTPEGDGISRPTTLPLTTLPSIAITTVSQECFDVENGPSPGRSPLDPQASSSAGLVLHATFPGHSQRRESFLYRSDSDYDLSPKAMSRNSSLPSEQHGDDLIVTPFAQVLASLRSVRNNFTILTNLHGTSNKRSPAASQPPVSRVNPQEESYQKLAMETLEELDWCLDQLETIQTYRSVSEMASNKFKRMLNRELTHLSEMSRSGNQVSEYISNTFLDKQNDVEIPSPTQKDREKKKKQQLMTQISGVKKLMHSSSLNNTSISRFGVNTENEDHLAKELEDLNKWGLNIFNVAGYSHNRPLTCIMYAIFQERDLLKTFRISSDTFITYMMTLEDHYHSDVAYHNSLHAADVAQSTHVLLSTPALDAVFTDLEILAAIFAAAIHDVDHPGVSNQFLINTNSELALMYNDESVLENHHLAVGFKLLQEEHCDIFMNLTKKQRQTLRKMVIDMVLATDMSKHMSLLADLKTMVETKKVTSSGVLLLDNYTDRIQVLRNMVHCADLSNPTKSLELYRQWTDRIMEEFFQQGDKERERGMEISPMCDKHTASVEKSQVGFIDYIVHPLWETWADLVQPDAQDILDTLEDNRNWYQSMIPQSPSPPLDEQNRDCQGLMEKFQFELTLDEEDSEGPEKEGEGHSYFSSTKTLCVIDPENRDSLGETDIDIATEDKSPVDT
Chain of Dual specificity protein kinase CLK4 (Homo sapiens) (Q9HAZ1 whole entry, looked up): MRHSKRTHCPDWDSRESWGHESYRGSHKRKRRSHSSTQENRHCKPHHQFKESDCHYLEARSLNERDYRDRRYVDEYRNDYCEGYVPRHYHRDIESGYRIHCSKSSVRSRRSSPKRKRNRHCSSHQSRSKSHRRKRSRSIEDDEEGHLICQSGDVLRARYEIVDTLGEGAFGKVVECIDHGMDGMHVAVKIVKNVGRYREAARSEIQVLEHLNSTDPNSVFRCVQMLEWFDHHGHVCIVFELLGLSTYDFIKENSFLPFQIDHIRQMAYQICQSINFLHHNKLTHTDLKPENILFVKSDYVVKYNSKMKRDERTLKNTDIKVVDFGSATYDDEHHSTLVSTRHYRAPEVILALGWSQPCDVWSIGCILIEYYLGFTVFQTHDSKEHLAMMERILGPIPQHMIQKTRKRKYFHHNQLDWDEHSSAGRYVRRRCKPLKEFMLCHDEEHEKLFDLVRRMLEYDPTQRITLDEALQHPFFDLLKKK
Chain of Cytochrome P450 1A2 (Homo sapiens) (P05177 whole entry, looked up): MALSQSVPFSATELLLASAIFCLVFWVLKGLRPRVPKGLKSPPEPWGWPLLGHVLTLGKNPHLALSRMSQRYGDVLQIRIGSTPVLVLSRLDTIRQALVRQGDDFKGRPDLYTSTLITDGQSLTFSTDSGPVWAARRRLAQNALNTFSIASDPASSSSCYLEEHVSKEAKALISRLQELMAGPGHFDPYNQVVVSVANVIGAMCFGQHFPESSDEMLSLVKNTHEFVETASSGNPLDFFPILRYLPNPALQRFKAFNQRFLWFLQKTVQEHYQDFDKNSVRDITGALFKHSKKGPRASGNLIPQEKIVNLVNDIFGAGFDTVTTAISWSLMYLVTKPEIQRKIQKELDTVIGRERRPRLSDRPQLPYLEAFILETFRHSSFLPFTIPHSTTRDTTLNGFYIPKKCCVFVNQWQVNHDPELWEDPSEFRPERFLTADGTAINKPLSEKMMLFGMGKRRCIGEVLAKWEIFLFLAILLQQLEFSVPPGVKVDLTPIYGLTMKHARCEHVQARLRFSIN
Chain of Glucocorticoid receptor (Homo sapiens) (P04150 whole entry, looked up, the tested form may be a part): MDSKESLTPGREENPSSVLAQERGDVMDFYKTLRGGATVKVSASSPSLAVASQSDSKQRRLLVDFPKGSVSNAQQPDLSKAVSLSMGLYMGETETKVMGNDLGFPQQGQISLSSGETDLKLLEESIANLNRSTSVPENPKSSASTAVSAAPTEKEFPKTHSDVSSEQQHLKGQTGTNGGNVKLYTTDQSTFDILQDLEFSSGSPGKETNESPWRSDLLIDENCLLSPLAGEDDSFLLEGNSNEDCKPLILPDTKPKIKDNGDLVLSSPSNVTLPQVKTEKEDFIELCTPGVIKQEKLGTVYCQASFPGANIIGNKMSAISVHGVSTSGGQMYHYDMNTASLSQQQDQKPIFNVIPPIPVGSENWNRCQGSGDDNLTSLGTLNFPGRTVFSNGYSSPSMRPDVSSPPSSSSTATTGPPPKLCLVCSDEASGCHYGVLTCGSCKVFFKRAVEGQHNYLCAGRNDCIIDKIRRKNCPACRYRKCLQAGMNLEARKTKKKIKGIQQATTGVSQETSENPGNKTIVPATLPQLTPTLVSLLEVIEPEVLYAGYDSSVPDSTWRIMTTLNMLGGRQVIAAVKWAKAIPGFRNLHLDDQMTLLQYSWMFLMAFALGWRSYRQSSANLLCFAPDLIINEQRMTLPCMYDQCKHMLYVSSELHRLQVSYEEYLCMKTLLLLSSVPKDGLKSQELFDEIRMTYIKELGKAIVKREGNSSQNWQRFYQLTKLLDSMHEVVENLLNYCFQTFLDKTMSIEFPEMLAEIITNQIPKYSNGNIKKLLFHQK
Chain of Ubiquitin carboxyl-terminal hydrolase 1 (Homo sapiens) (O94782 whole entry, looked up): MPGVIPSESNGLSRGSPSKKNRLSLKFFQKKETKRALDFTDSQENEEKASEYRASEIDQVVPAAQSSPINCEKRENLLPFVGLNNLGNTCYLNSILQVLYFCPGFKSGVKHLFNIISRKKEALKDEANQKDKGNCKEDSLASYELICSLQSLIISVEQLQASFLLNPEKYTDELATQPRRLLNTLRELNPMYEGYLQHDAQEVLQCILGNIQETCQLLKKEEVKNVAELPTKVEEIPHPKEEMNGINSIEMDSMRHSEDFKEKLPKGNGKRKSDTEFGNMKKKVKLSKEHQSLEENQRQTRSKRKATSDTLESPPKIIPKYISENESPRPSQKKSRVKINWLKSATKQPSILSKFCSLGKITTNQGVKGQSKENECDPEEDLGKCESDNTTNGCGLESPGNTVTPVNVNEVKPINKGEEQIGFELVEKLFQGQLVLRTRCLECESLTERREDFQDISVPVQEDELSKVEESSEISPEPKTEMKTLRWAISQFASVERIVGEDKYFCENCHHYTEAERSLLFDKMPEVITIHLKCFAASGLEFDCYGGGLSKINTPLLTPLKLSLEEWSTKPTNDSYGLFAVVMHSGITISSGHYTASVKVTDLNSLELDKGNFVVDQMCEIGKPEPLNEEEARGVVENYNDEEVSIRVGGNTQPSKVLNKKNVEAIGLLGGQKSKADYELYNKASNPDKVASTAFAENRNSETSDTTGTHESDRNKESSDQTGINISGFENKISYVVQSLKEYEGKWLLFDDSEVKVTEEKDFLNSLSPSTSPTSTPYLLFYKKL
Chain of Cytochrome P450 3A4 (Homo sapiens) (P08684 whole entry, looked up): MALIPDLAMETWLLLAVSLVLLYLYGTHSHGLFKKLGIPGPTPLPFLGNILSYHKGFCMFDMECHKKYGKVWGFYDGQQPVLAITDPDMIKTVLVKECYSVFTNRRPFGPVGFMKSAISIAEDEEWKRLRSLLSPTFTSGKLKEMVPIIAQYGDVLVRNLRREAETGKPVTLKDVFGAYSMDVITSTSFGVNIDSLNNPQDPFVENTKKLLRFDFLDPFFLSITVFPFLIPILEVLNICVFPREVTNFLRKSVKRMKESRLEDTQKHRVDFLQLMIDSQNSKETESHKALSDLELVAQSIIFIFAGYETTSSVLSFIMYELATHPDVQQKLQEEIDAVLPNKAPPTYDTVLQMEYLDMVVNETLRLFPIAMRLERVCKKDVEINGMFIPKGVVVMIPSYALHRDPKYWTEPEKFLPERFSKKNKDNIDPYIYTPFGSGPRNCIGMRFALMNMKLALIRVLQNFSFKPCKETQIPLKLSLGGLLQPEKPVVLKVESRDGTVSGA
Chain of Cytochrome P450 2C19 (Homo sapiens) (P33261 whole entry, looked up): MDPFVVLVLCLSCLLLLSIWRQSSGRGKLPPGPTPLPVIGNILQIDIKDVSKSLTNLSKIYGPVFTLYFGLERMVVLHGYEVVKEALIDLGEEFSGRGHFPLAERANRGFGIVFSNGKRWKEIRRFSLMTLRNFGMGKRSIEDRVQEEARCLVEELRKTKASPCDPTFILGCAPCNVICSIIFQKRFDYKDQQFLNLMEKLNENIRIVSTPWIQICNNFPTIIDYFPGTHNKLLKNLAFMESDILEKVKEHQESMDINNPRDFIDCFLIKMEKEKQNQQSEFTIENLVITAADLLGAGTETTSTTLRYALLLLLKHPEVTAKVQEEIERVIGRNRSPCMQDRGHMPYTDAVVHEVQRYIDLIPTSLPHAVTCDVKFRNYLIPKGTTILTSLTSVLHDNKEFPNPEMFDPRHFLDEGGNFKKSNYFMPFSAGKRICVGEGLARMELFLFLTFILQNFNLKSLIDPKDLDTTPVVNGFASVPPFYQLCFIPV

For the compound `CCNc1ncc2nc(-c3cc(F)cc(F)c3)c(=O)n(Cc3ccc(F)cc3)c2n1`, the figures for the Potency in assay [1], in [4] and in [7] were greater than 11.4 µM, greater than 46 µM and 2 µM (active), respectively. Moreover, the activity change, negative = inhibition in assay [2] was 20.2%; in assay [3], 28.9%. The Potency entry in [5], in [6], in assay [8], in [9], in assay [10] and in assay [11] was “inactive” each time. In [12], the result was inactive.
Turning to `COc1ncc2nc(-c3ccccc3)c(=O)n(CCC#N)c2n1`, the Potency in assay [1] was greater than 11.4 µM; in assay [4] it was greater than 46 µM. Further, the activity change, negative = inhibition was -23.7% in [2] and -5.79% in assay [3]. In addition, the activity, negative = inhibition in assay [13] is -14.9%. In addition, the Potency entry in [5], in [6], in assay [8], in assay [9], in assay [10] and in [11] was “inactive” throughout. Besides, in assay [12], the outcome was inactive.
As to `CCNc1ncc2nc(-c3ccc(Cl)cc3)c(=O)n(Cc3ccc(F)cc3)c2n1`, the Potency in assay [1] is greater than 11.4 µM; in assay [14] it was 12.6 µM (active); in assay [15], greater than 9.22 µM; in assay [4], greater than 46 µM; in assay [7] it was 0.1 µM (active). Moreover, the activity change, negative = inhibition in [3] is -1.59%. In addition, the Potency result in assay [5], in [16], in assay [17], in assay [8], in [9] and in assay [10] was “inactive” each time. Moreover, the Potency entry in [11] was “inactive”. Moreover, in assay [12], the result was inactive.
On to `COc1cccc(Nc2ncc3nc(-c4ccccc4)c(=O)n(C)c3n2)c1`, for which the Potency in [1] is greater than 11.4 µM; in assay [14] it was 3.16 µM (active); in assay [15] it was greater than 9.22 µM; in assay [4], greater than 46 µM. Moreover, in assay [3], the activity change, negative = inhibition was -6.92%. Also, the activity, negative = inhibition in assay [13] was 4.13%. For the same compound, the Potency entry in [5], in assay [8], in assay [9], in assay [10] and in [11] was “inactive” throughout. In assay [12], the result was inactive.
For `COc1ccc(-c2nc3cnc(N4CCOCC4)nc3n(CCc3ccccc3)c2=O)cc1`, the Potency is greater than 11.4 µM in assay [1]; 10 µM (active) in assay [14]; greater than 9.22 µM in assay [15]; greater than 46 µM in [4]; 1.26 µM (active) in assay [7]. Further, the activity change, negative = inhibition in assay [3] is 119% [activator] (active). In addition, the activity, negative = inhibition in assay [13] was 92.5% [activator] (active). The Potency result in [5], in assay [6], in [8], in [9], in [10] and in assay [11] was “inactive” throughout. For the same compound, the outcome in assay [12] was inactive.
Regarding `Fc1ccc(Nc2ncnc3ccc(-c4ccoc4)cc23)cc1`, the Potency is greater than 11.4 µM in assay [1]; 1 µM (active) in assay [14]; greater than 46 µM in [15]; greater than 46 µM in assay [4]; 0.631 µM (active) in assay [8]; 0.708 µM (active) in assay [9]. The Potency in assay [10] was 0.355 µM (active). Further, the activity change, negative = inhibition in assay [3] is 10.4%. In addition, in [13], the activity, negative = inhibition was -22.9%. Further, the Potency result in assay [5], in [18] and in assay [11] was “inactive” each time. Further, the result in assay [12] was inactive.
As to `FC(F)(F)c1ccccc1-c1cncnc1NCc1ccccc1`, the Potency in assay [1] is greater than 11.4 µM; in assay [4] it was greater than 46 µM. Further, the activity change, negative = inhibition in assay [2] is -12.5%; in [3], -25.7%. Also, the activity, negative = inhibition in assay [13] was 8.04%. For the same compound, the Potency entry in [5], in [8], in assay [9], in assay [10] and in assay [11] was “inactive” throughout. Moreover, the result in [12] was inactive.
